The record followed here is PubChem BioAssay (Tox21).

Assay [1] in a line: qHTS assay to identify small molecule antagonists of the estrogen receptor alpha (ER-alpha) signaling pathway using the BG1 cell line in the presence of 0.1 nM 17-beta-estradiol - cell viability counter screen (AID 1259241). Note: nearly all actives have a fitted effect of over 40% in size. A digest of the protocol: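 The cell line endogenously expresses full-length ER-alpha and carries four EREs driving luciferase. Cells are cultured 5 days hormone-free, treated 22 hr with compounds and 0.1 nM estradiol, then viability is read by fluorescence.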
For orientation: Quantitative high-throughput screening tests each substance at several concentrations.

Assay [2] can be described thus: qHTS assay to identify small molecule phospholipidosis (PLD) inducers (AID 1259344; active = well fitted curve in the direction sought with a large enough effect; an effect the other way counts as inactive or inconclusive). A digest of the protocol: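 HepG2 cells, 900/well, treated with compound plus LipidTOX Red for 24 h at 37 C; amiodarone positive and DMSO negative controls. Fixed with paraformaldehyde/Hoechst, then high-content imaging scored LipidTOX pit count and integrated intensity per well and per cell.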

The nature of assay [3]: qHTS assay to identify small molecule HDAC inhibitors (AID 1259364).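 Note: wild-type HCT-116 cells with endogenous class I/II HDAC activity; top concentration of the series differs between compounds; nearly all actives have a fitted effect of over 45% in size.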 Summed up: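 Relative class I and II HDAC activity is taken from the luminogenic signal in HCT-116 cells, with compound exposure 2 hr and reagent development 30 min at room temperature.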
Assay [4] is described as follows: qHTS assay to identify small molecule agonists of the sonic hedgehog signaling (Shh) pathway - cell viability counter screen (AID 1259366). Note: nearly all actives have a fitted effect of over 50% in size. Summed up:
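Viability measured fluorometrically (CellTiter-Fluor, 1hr, 37C) in 3T3 Gli1-Luc reporter cells after 23hr compound exposure within a 24hr incubation at 37C/5% CO2.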

Assay [5] in a line: qHTS assay to identify small molecule antagonists of the sonic hedgehog signaling (Shh) pathway - cell viability counter screen (AID 1259367). Note: nearly all actives have a fitted effect of over 55% in size. A digest of the protocol:
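NIH/3T3-derived Gli1-Luc reporter cells, 2,000/well, plated 4 hr before compound addition, then stimulated with conditioned medium for 24 hr at 37C. Viability measured in the same wells by CellTiter-Fluor fluorescence, reagent added at 23 hr for 1 hr.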

The nature of assay [6]: qHTS assay to identify small molecule agonists of the sonic hedgehog signaling (Shh) pathway (AID 1259368; calls by dose curve;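 note: NIH/3T3-derived 3T3Gli1-Luc cells carrying a stable Gli1-driven firefly luciferase reporter; series mostly up to about 92 µM; nearly all actives have a fitted effect of over 15% in size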). Summed up: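 Mouse fibroblast (NIH/3T3) reporter cells with stably integrated Gli1-Luc were treated 24 hr with compound; firefly luciferase luminescence served as the read-out.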
A short description of assay [7]: qHTS assay to identify small molecule antagonists of the sonic hedgehog signaling (Shh) pathway (AID 1259369; calls by dose curve; note: nearly all actives have a fitted effect of over 45% in size). A digest of the protocol: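 Conditioned medium drives Shh signalling in 3T3Gli1-Luc cells; compounds in DMSO co-applied, 24hr at 37 C, then luciferase luminescence.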
The nature of assay [8]: qHTS assay to identify small molecule agonists of the androgen receptor (AR) signaling pathway in the presence of an antagonist - cell viability counter screen (AID 1259379).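 Note: MDA-kb2 human breast cancer cells carrying an MMTV luciferase reporter; series mostly up to about 92 µM; nearly all actives have a fitted effect of over 25% in size.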 Summed up: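 A CellTiter-Fluor read-out measured viability of MDA-kb2 reporter cells (MMTV promoter with AR and GR response elements). Treatment: nilutamide 3.0uM final with compounds at 15 concentrations, 16 hr, 37C, 0% CO2.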

Assay [9] in a line: qHTS assay to identify small molecule agonists of the estrogen receptor beta (ER-beta) signaling pathway - cell viability counter screen (AID 1259380). Note: nearly all actives have a fitted effect of over 30% in size. A digest of the protocol:
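Cells used were ER-beta-UAS-bla HEK293T in medium with 2% charcoal-stripped FBS. They were treated for 16 hr at 37C. Viability came from CellTiter-Glo luminescence.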

A short description of assay [10]: qHTS assay to identify small molecule antagonists of the estrogen receptor beta (ER-beta) signaling pathway - cell viability counter screen (AID 1259382). Note: series mostly up to about 92 µM; nearly all actives have a fitted effect of over 55% in size. Summed up:
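Agonist-stimulated (1nM E2) ER-beta-UAS-bla HEK293T cells are incubated with library compounds for 16 hr at 37C. Cell viability is then assessed in the reporter-assay wells by adding CellTiter-Glo and reading luminescence after 30 min.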

The nature of assay [11]: qHTS assay to identify small molecule agonists or antagonists of the thyroid stimulating hormone receptor (TSHR) signaling pathway - wild type cell line counter screen (AID 1259384; calls by dose curve). A digest of the protocol: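 Wild-type Hek293 cells, 800/well, 18 h at 37C, then compound with Ro20-1724 for 30 min RT. cAMP by HTRF (cAMP-d2/anti-cAMP cryptate), 1 h RT, fluorescence read. 15 concentrations, triplicates.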

The target in assay [12] is Thyrotropin receptor (Homo sapiens) (UniProt P16473). Description: qHTS assay to identify small molecule antagonists of the thyroid stimulating hormone receptor (TSHR) signaling pathway (AID 1259385; calls by dose curve; note: nearly all actives have a fitted effect of over 20% in size). A digest of the protocol:
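TSHR-HEK293 cells (800/well) plated 18 h, then compounds with Ro20-1724 and TSH at 1.5 ng/mL final, 30 min at room temperature. cAMP quantified by HTRF (cAMP-d2/anti-cAMP-cryptate, 1 h); 15 concentrations in triplicate.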

Assay [13] is described as follows: qHTS assay to identify small molecule agonists of the estrogen receptor alpha (ER-alpha) signaling pathway in the presence of an antagonist - cell viability counter screen (AID 1259386).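 Note: series mostly up to about 92 µM; cells exposed to compounds for 22 h at 37 °C before the viability read; nearly all actives have a fitted effect of over 30% in size.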 A digest of the protocol:
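ICI-182,780 at 10.0nM final accompanies the compound titration (15 concentrations, 22hr, 37C) on VM7Luc4E2 cells. The CellTiter-Fluor fluorescence readout runs in the same wells as the luciferase assay.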

Assay [14] deals with Estrogen receptor (Homo sapiens) (UniProt P03372). Description: qHTS assay to identify small molecule antagonists of the estrogen receptor alpha (ER-alpha) signaling pathway using the BG1 cell line in the presence of 0.1 nM 17-beta-estradiol (AID 1259244). Note: nearly all actives have a fitted effect of over 50% in size. A digest of the protocol:
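VM7Luc4E2; 4xERE-luciferase; 0.1 nM E2 final; 22 h co-incubation, 37C; ONE-Glo luminescence after 30 min at room temperature.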

Assay [15] in a line: qHTS assay to identify small molecule HDAC inhibitors - cell viability counter screen (AID 1259365). Note: series mostly up to about 92 µM; nearly all actives have a fitted effect of over 50% in size. A digest of the protocol: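 Viability readout: CellTiter-Glo luminescence. Wild-type HCT-116 cells, 2hr compound treatment following overnight attachment at 37 C.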
In assay [16] the target is Estrogen receptor (Homo sapiens) (UniProt P03372). Kind of assay: qHTS assay to identify small molecule agonists of the estrogen receptor alpha (ER-alpha) signaling pathway in the presence of an antagonist (AID 1259383; calls by dose curve; note: nearly all actives have a fitted effect of over 15% in size; note: potency is the fitted concentration of half-maximal effect; for activation: top concentration of the series differs between compounds). A digest of the protocol:
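Using VM7Luc4E2 cells seeded 24hr before treatment, antagonist ICI-182,780 (10.0nM final) was added, followed by compounds at 15 concentrations. Plates incubated 22hr; ONE-Glo luminescence quantified reporter activity.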

Assay [17] concerns the target Estrogen receptor beta (Homo sapiens) (UniProt Q92731). Kind of assay: qHTS assay to identify small molecule agonists of the estrogen receptor beta (ER-beta) signaling pathway (AID 1259377; active = well fitted activation curve with a large enough effect in the signal ratio in the repeat runs, not every such curve was filed as active; the % refers to the signal ratio). A digest of the protocol: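 A UAS-controlled beta-lactamase reporter in ER-beta-UAS-bla HEK293T cells reports receptor activation. Compounds act for 16 hr at 37C in 2% charcoal-stripped serum, and a FRET substrate is read by fluorescence after 2 hours.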

Assay [18] has the same target. Kind of assay: qHTS assay to identify small molecule antagonists of the estrogen receptor beta (ER-beta) signaling pathway (AID 1259378; active = well fitted inhibition curve with a large enough effect in the signal ratio in the repeat runs, not every such curve was filed as active; the % refers to the signal ratio). A digest of the protocol:
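ER-beta-UAS-bla HEK293T cells in 2% charcoal-stripped FBS medium treated with compound plus 1nM final 17-beta-estradiol for 16 hr at 37C. Beta-lactamase reporter read by FRET substrate fluorescence after 2 hours at room temperature.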

Molecules are shown by their SMILES. Inconclusive results are not listed. The source holds several records for some structures; these can differ, active in one and inactive in another. Activity calls are given as the source filed them. Unless noted, calls come from the whole dose curve; as a rule, active = well fitted curve in the direction sought with a large enough effect in the repeat runs; inconclusive = weak or mixed curves; inactive = no such curve, though single readings can be large; an effect the other way counts as inactive or inconclusive.

Chain of Estrogen receptor beta (Homo sapiens) (Q92731 whole entry, looked up): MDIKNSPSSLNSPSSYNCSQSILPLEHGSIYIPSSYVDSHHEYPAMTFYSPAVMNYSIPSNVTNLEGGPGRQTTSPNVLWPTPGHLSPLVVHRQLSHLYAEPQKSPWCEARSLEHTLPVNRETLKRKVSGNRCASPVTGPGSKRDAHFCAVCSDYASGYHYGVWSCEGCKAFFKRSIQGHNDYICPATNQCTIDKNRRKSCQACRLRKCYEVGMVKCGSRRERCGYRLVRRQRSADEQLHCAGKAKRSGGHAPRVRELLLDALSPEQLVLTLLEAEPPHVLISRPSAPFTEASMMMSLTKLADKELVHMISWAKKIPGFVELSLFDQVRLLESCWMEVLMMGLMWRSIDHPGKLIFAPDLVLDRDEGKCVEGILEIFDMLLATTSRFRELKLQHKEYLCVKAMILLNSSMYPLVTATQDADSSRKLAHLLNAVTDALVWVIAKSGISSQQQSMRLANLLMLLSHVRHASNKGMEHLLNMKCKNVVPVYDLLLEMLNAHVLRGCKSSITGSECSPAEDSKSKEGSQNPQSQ
Chain of Thyrotropin receptor (Homo sapiens) (P16473 whole entry, looked up): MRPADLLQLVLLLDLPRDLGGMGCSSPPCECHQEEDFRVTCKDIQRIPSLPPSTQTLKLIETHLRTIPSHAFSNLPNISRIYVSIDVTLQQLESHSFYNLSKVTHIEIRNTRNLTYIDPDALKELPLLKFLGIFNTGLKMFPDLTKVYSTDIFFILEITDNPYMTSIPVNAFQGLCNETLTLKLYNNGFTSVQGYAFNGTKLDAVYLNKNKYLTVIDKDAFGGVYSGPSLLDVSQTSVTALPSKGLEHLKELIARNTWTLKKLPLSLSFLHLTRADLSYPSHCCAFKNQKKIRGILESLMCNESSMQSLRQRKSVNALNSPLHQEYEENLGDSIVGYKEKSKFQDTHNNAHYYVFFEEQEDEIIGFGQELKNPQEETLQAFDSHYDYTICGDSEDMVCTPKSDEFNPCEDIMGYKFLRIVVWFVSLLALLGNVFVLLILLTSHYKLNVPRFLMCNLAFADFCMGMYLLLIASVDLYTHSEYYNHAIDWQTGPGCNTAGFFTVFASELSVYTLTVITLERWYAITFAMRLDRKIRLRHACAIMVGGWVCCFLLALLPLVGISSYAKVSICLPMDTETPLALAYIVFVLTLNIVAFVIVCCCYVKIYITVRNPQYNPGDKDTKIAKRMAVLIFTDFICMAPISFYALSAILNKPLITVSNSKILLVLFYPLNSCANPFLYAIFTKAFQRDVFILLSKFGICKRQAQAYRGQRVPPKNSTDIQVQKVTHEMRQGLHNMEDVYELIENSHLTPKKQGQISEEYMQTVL
Chain of Estrogen receptor (Homo sapiens) (P03372 whole entry, looked up): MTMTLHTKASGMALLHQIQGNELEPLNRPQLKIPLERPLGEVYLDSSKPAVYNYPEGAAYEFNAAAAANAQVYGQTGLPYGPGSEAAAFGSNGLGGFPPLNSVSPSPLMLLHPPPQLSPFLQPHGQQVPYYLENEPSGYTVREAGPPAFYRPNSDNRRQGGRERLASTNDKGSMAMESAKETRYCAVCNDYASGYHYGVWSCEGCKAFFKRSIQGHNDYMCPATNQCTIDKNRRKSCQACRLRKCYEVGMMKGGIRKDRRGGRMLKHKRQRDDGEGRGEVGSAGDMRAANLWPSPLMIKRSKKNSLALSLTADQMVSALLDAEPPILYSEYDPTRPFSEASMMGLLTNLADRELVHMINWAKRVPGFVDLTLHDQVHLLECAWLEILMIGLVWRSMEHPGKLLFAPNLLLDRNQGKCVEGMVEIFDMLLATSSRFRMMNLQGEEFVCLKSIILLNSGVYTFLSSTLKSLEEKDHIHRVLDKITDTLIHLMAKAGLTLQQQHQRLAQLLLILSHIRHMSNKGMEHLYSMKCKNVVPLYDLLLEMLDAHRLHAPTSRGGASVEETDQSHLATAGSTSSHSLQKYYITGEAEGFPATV

As for `Cc1ncc(CO)c(CO)c1O`, the Potency result in [1], in [3], in assay [4], in assay [5], in assay [6] and in assay [7] was “inactive” throughout. Further, the Potency entry in assay [8], in assay [9], in [10], in assay [11], in assay [12] and in [13] was “inactive” in each case. Further, the molecule was called inactive in assay [2].
`Cc1ccc(Cl)cc1`: the Potency entry in [1], in assay [14], in assay [3], in [15], in [4] and in [5] was “inactive” each time. Further, the Potency result in assay [6], in [7], in [8], in assay [9], in assay [10] and in assay [16] was “inactive” in each case. For the same molecule, the Potency entry in assay [11], in assay [12] and in [13] was “inactive” in each case.
Turning to `COc1ccc([C@@H]2CC(=O)c3c(O)cc(O[C@@H]4O[C@H](CO[C@@H]5O[C@@H](C)[C@H](O)[C@@H](O)[C@H]5O)[C@@H](O)[C@H](O)[C@H]4O)cc3O2)cc1OC`, the Potency entry in [1], in [14], in assay [3], in [4], in [5] and in assay [6] was “inactive” throughout. Moreover, the Potency entry in assay [7], in assay [17], in assay [8], in assay [9], in assay [10] and in [16] was “inactive” throughout. Moreover, the Potency result in [11], in assay [12] and in [13] was “inactive” each time.
With `C=CC(=O)NCOCCCC`, the Potency entry in assay [1], in assay [14], in [3], in [4], in [5] and in assay [6] was “inactive” in each case. Moreover, the Potency result in assay [7], in assay [17], in assay [18], in assay [8], in assay [9] and in [10] was “inactive” each time. Besides, the Potency entry in [16] and in assay [13] was “inactive” each time.
For `C=CC(C)(C)C`, the Potency entry in assay [1], in assay [14], in assay [3], in assay [15], in assay [4] and in [5] was “inactive” in each case. The Potency entry in assay [6], in assay [7], in assay [17], in [8], in [9] and in assay [10] was “inactive” each time. Moreover, the Potency entry in assay [16], in assay [11], in assay [12] and in [13] was “inactive” in each case.
With `CN=C(NC#N)NCCSCc1nc[nH]c1C`, the Potency entry in [1], in [14], in assay [3], in [4], in [5] and in [6] was “inactive” throughout. In addition, the Potency result in [7], in assay [17], in assay [8], in assay [9], in assay [10] and in [16] was “inactive” each time. For the same molecule, the Potency entry in assay [11], in [12] and in assay [13] was “inactive” throughout. In addition, in assay [2], the molecule was called inactive.
As to `CCOC(=O)CC(=O)OCC`, the Potency result in assay [1], in assay [3], in assay [4], in [5], in assay [6] and in assay [7] was “inactive” in each case. The Potency result in assay [8], in assay [9], in assay [10], in assay [11], in assay [12] and in assay [13] was “inactive” each time.
Regarding `Clc1cccc(Cl)c1NC1=NCCN1`, the Potency entry in [1], in assay [3], in assay [4], in assay [5], in [6] and in assay [7] was “inactive” in each case. Further, the Potency result in assay [8], in assay [9], in assay [10], in [11], in assay [12] and in assay [13] was “inactive” in each case. The molecule was classed as inactive in assay [2].
Consider `CCCCCNCCCCC`, for which the Potency entry in assay [1], in [3], in [15], in assay [4], in assay [5] and in assay [6] was “inactive” each time. For the same molecule, the Potency result in [7], in assay [17], in assay [8], in assay [9], in assay [10] and in assay [11] was “inactive” throughout. The Potency result in [12] and in assay [13] was “inactive” each time.
In the case of `NC(=O)c1ncn([C@@H]2O[C@H](CO)[C@@H](O)[C@H]2O)n1`, the Potency result in assay [1], in [3], in [4], in assay [5], in [6] and in assay [7] was “inactive” in each case. Further, the Potency entry in assay [8], in assay [9], in [10] and in [13] was “inactive” in each case. Moreover, in [2], the molecule was called inactive.
As to `OC1CCCCC1`, the Potency entry in assay [1], in assay [14], in assay [3], in [15], in [4] and in [5] was “inactive” in each case. Moreover, the Potency entry in assay [6], in assay [7], in assay [8], in [9], in assay [10] and in assay [16] was “inactive” throughout. Also, the Potency result in [11], in [12] and in [13] was “inactive” in each case.
`CCCCCCCC(=O)O`: the Potency result in assay [1], in assay [14], in assay [3], in assay [4], in [5] and in assay [6] was “inactive” each time. The Potency entry in assay [7], in [17], in assay [8], in [9], in [10] and in [13] was “inactive” each time. In assay [2], the result was inactive. The Potency in assay [16] was 26.3 µM (active) and inactive.
